PubChem BioAssay AID1159580 (chemical genetic matrix, 2015)
Out of some 5,500 compounds screened, about 2,000 (36%) were called active. Roughly 18% stayed inconclusive and do not appear here. Cut-off read from the data, not from the text of the source: active = normalized growth mostly below about 0.91 (no sharp cut-off); inconclusive = no clear call, values can overlap the other calls; inactive = mostly above about 0.92. This is one part of the list.

Assay: chemical genetic growth profiling, strain panel (AID 1159580);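 note: tested at 20 µM; growth read once vehicle control cultures reached saturation at 30 °C; 1 = growth at the plate median or of vehicle wells; lower values mean less growth of the strain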
Settings: S. cerevisiae deletion strains, growth OD
[1] = locus YAL021C, strain ccr4, stronger effect = lower value
[2] = locus YAL026C, strain drs2, stronger effect = lower value
[3] = locus YAL030W, strain snc1, stronger effect = lower value
[4] = locus YBL061C, strain skt5, stronger effect = lower value
[5] = locus YBR009C, strain hhf1, stronger effect = lower value
[6] = locus YBR023C, strain chs3, stronger effect = lower value
[7] = locus YBR171W, strain sec66, stronger effect = lower value
[8] = locus YBR231C, strain swc5, stronger effect = lower value
[9] = locus YBR279W, strain paf1, stronger effect = lower value
[10] = locus YCL011C, strain gbp2, stronger effect = lower value
[11] = locus YCL016C, strain dcc1, stronger effect = lower value
[12] = locus YCL061C, strain MRC1, stronger effect = lower value
[13] = locus YCL069W, strain vba3, stronger effect = lower value
[14] = locus YCR088W, strain abp1, stronger effect = lower value
[15] = locus YDL005C, strain med2, stronger effect = lower value
[16] = locus YDL040C, strain nat1, stronger effect = lower value
[17] = locus YDR001C, strain nth1, stronger effect = lower value
[18] = locus YDR069C, strain doa4, stronger effect = lower value
[19] = locus YDR137W, strain rgp1, stronger effect = lower value
[20] = locus YDR159W, strain sac3, stronger effect = lower value
[21] = locus YDR297W, strain sur2, stronger effect = lower value
[22] = locus YDR334W, strain swr1, stronger effect = lower value
[23] = locus YDR335W, strain msn5, stronger effect = lower value
[24] = locus YDR392W, strain spt3, stronger effect = lower value
[25] = locus YEL003W, strain gim4, stronger effect = lower value
[26] = locus YEL037C, strain rad23, stronger effect = lower value
[27] = locus YEL061C, strain CIN8 (second series), stronger effect = lower value
[28] = locus YER015W, strain faa2, stronger effect = lower value
[29] = locus YER016W, strain bim1, stronger effect = lower value
[30] = locus YER111C, strain swi4, stronger effect = lower value
[31] = locus YER155C, strain BEM2 (second series), stronger effect = lower value
[32] = locus YFR010W, strain ubp6, stronger effect = lower value
[33] = locus YGL167C, strain pmr1, stronger effect = lower value
[34] = locus YGL173C, strain kem1, stronger effect = lower value
[35] = locus YGL227W, strain vid30, stronger effect = lower value
[36] = locus YGL240W, strain doc1, stronger effect = lower value
[37] = locus YGL253W, strain hxk2, stronger effect = lower value
[38] = locus YHR013C, strain ard1, stronger effect = lower value
[39] = locus YHR027C, strain rpn1, stronger effect = lower value
[40] = locus YHR030C, strain SLT2, stronger effect = lower value
[41] = locus YHR079C, strain IRE1, stronger effect = lower value
[42] = locus YHR142W, strain chs7, stronger effect = lower value
[43] = locus YJL092W, strain hpr5, stronger effect = lower value
[44] = locus YJL095W, strain BCK1 (second series), stronger effect = lower value
[45] = locus YJL095W, strain BCK1, stronger effect = lower value
[46] = locus YJL115W, strain asf1, stronger effect = lower value
[47] = locus YJL129C, strain trk1, stronger effect = lower value
[48] = locus YJL154C, strain vps35, stronger effect = lower value
[49] = locus YJL164C, strain tpk1, stronger effect = lower value
[50] = locus YJL166W, strain qcr8, stronger effect = lower value
[51] = locus YJL187C, strain SWE1, stronger effect = lower value
[52] = locus YJR066W, strain TOR1, stronger effect = lower value
[53] = locus YKL160W, strain elf1, stronger effect = lower value
[54] = locus YKR026C, strain gcn3, stronger effect = lower value
[55] = locus YKR091W, strain srl3, stronger effect = lower value
[56] = locus YLL001W, strain dnm1, stronger effect = lower value
[57] = locus YLL026W, stronger effect = lower value
[58] = locus YLL041C, strain sdh2, stronger effect = lower value
[59] = locus YLR027C, strain aat2, stronger effect = lower value
[60] = locus YLR113W, strain HOG1, stronger effect = lower value
[61] = locus YLR221C, strain rsa3, stronger effect = lower value
[62] = locus YLR258W, strain gsy2, stronger effect = lower value
[63] = locus YLR262C, strain YPT6 (second series), stronger effect = lower value
[64] = locus YLR320W, strain mms22, stronger effect = lower value
[65] = locus YLR342W, strain FKS1, stronger effect = lower value
[66] = locus YLR357W, strain rsc2, stronger effect = lower value
[67] = locus YLR370C, strain arc18, stronger effect = lower value
[68] = locus YLR384C, strain iki3, stronger effect = lower value
[69] = locus YML120C, strain ndi1, stronger effect = lower value
[70] = locus YMR058W, strain fet3, stronger effect = lower value
[71] = locus YMR125W, strain sto1, stronger effect = lower value
[72] = locus YMR129W, stronger effect = lower value
[73] = locus YMR205C, strain PFK2, stronger effect = lower value
[74] = locus YMR231W, strain pep5, stronger effect = lower value
[75] = locus YNL071W, strain lat1, stronger effect = lower value
[76] = locus YNL183C, strain NPR1, stronger effect = lower value
[77] = locus YNL209W, strain ssb2, stronger effect = lower value
[78] = locus YNL248C, strain rpa49, stronger effect = lower value
[79] = locus YNL322C, strain KRE1 (second series), stronger effect = lower value
[80] = locus YNR049C, strain mso1, stronger effect = lower value
[81] = locus YOR001W, strain rrp6, stronger effect = lower value
[82] = locus YOR070C, strain gyp1, stronger effect = lower value
[83] = locus YOR080W, strain dia2, stronger effect = lower value
[84] = locus YOR083W, strain WHI5, stronger effect = lower value
[85] = locus YOR106W, strain vam3, stronger effect = lower value
[86] = locus YOR231W, strain MKK1, stronger effect = lower value
[87] = locus YOR265W, strain rbl2, stronger effect = lower value
[88] = locus YOR270C, strain vph1, stronger effect = lower value
[89] = locus YOR290C, strain snf2, stronger effect = lower value
[90] = locus YPL051W, strain arl3, stronger effect = lower value
[91] = locus YPL078C, strain atp4, stronger effect = lower value
[92] = locus YPL106C, strain sse1, stronger effect = lower value
[93] = locus YPL240C, strain hsp82, stronger effect = lower value
[94] = locus YPL256C, strain CLN2, stronger effect = lower value

Measured: normalized growth

C=C(C)C1CC=C(CO)CC1 (configuration not stated)
inactive: [1] 0.983 | [2] 0.978 | [3] 0.973 | [4] 0.991 | [5] 0.994 | [6] 0.981 | [7] 0.95 | [8] 0.975 | [9] 0.983 | [10] 0.963 | [11] 0.983 | [12] 0.978 | [13] 0.948 | [14] 0.963 | [15] 0.961 | [16] 0.959 | [17] 0.963 | [18] 0.978 | [19] 0.941 | [20] 0.943 | [21] 0.975 | [22] 0.938 | [23] 0.965 | [24] 0.844 | [25] 0.976 | [26] 0.955 | [27] 0.946 | [28] 0.976 | [29] 0.969 | [30] 0.963 | [32] 0.98 | [33] 0.96 | [34] 0.955 | [35] 0.965 | [36] 0.954 | [37] 0.983 | [38] 0.982 | [39] 0.976 | [40] 1.06 | [41] 1.05 | [42] 0.995 | [43] 0.938 | [44] 0.97 | [45] 1.02 | [46] 0.953 | [47] 0.923 | [48] 0.962 | [49] 0.987 | [50] 0.972 | [51] 0.968 | [52] 0.997 | [53] 0.978 | [54] 0.972 | [55] 0.953 | [56] 0.988 | [57] 0.976 | [58] 0.971 | [59] 0.993 | [60] 1.01 | [61] 1.01 | [62] 0.979 | [63] 0.954 | [64] 0.983 | [65] 0.967 | [66] 0.92 | [67] 0.938 | [68] 0.958 | [69] 0.974 | [70] 0.968 | [71] 0.931 | [72] 0.955 | [73] 0.956 | [74] 0.971 | [75] 0.953 | [76] 0.947 | [77] 0.968 | [78] 0.932 | [79] 0.948 | [80] 0.951 | [81] 0.969 | [82] 0.97 | [83] 0.951 | [84] 0.994 | [85] 0.989 | [86] 1.05 | [87] 0.968 | [88] 0.949 | [89] 0.96 | [90] 0.99 | [91] 0.979 | [92] 0.945 | [93] 0.959 | [94] 1.04
active: locus YDR195W, strain ref2 0.809 | [31] 0.793

O=C(O)C1=CCNCC1
inactive: locus YAL013W, strain DEP1, stronger effect = lower value 0.953 | [1] 0.979 | [2] 1.02 | [3] 1.02 | [4] 1.01 | [5] 1.03 | [6] 1.01 | [7] 1.01 | [8] 1.05 | [9] 1.01 | [10] 1.01 | [11] 1.02 | locus YCL061C, strain MRC1 (second series), stronger effect = lower value 0.984 | [12] 1.02 | [13] 1.01 | [14] 1.02 | [15] 1.01 | [16] 1 | [17] 1.01 | [18] 1.03 | [19] 0.985 | locus YDR150W, strain NUM1, stronger effect = lower value 0.991 | [20] 1.02 | locus YDR195W, strain ref2 0.996 | [21] 1.01 | [22] 1.02 | [23] 1.02 | locus YDR363W, strain ESC2, stronger effect = lower value 0.979 | [24] 0.98 | [25] 1.02 | [26] 1.01 | [27] 1.01 | locus YER002W, strain NOP16, stronger effect = lower value 0.993 | [28] 1.02 | [29] 1.02 | [30] 1.01 | [31] 1.05 | [32] 1.02 | [33] 1.02 | [34] 1.01 | [35] 1.01 | [36] 1.03 | [37] 1.01 | [38] 1.02 | [39] 1.02 | [40] 1.04 | [41] 1.05 | [42] 0.988 | [43] 1.01 | [44] 1.02 | [45] 1.03 | [46] 1.02 | [47] 1.01 | [48] 1.01 | [49] 1.01 | [50] 1.01 | [51] 1.01 | [52] 0.961 | locus YJR075W, strain HOC1, stronger effect = lower value 0.978 | [53] 0.99 | [54] 1.02 | [55] 1.01 | [56] 1.01 | [57] 1.01 | [58] 1.01 | [59] 1.01 | [60] 1.06 | [61] 1.02 | [62] 1.04 | [63] 1.01 | [64] 1.03 | [65] 1.03 | [66] 1.03 | [67] 1.02 | [68] 1.01 | [69] 1.01 | [70] 1.02 | [71] 1.02 | [72] 1.01 | [73] 1.03 | [74] 1.01 | [75] 1.02 | locus YNL128W, strain TEP1, stronger effect = lower value 0.982 | locus YNL153C, strain GIM3, stronger effect = lower value 0.965 | locus YNL175C, strain NOP13, stronger effect = lower value 0.994 | [76] 0.958 | [77] 1.01 | locus YNL224C, strain SQS1, stronger effect = lower value 0.982 | [78] 0.98 | [79] 1.01 | locus YNL322C, strain KRE1, stronger effect = lower value 0.991 | [80] 1.02 | [81] 1 | [82] 1.02 | [83] 1.03 | [84] 0.982 | [85] 0.986 | [86] 1.04 | [87] 1.01 | [88] 1.02 | [89] 1.01 | [90] 1.01 | locus YPL055C, strain LGE1, stronger effect = lower value 0.974 | [91] 0.991 | [92] 1.02 | [93] 1 | [94] 1.05
